# Bioassay records: PubChem BioAssay, National Center for Advancing Translational Sciences (NCATS)
# ALOX15B inhib – blocks human 15-lipoxygenase 2 activity; O15296; purified 15hLO-2, xylenol orange hydroperoxide absorbance; Potency, µM (series often up to 57.1 µM), inactives show top-dose activity change, negative = inhibition, usual class: inhibitors; AID 881; hit rate 0.56% among 110,000; note: % is set by controls: 0 for no effect and ±100 for the full control effect; nearly all actives have a fitted effect of over 60% in size
#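 Screening format was qHTS against 50 nM purified 15hLO-2 in Hepes pH 7.5 with detergent. Activity follows hydroperoxide formation from 45 uM arachidonic acid, measured as 573:405 nm absorbance ratio of the ferric-xylenol orange complex.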
# ERK AVP inh – inhibitors of vasopressin-stimulated ERK signaling pathway | Potency, µM (doses to about 57.5 µM), without a hit: top-dose activity, negative = inhibition, actives largely listed as inhibitors | hit rate 0.99% among 72,000 | HEK293-V1b, vasopressin-stimulated pERK AlphaScreen; note: % is set by controls: 0 for no effect and ±100 for the full control effect; nearly all actives have a fitted effect of over 55% in size
#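 Phosphorylated ERK1/2 detected via AlphaScreen bead proximity in lysates of V1b-expressing HEK293 cells given 25 nM vasopressin for 5 min after 30 min compound exposure (37 °C). AC50 from Hill equation; basal DMSO 0%, vasopressin 100%.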
# CRE Fsk mod – alters forskolin-stimulated CRE reporter signaling in CHO cells; CHO CRE-bla reporter (cAMP response element driving beta-lactamase), forskolin EC10, beta-lactamase ratio; AID 662; Potency, µM (top dose mostly 38.2 µM), for the others: at the top dose activity change, negative = inhibition, most hits filed as activators; hit rate 2.5% among 71,000; active = well fitted activation curve with a large enough effect in the signal ratio, with a control signal flat, not every such curve was filed as active; inconclusive = small, poorly fitted or top-dose-only effect, or effect the other way, or a change in a side signal; the % refers to the signal ratio; note: % of control where 0% means no effect
#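 Beta-lactamase reporter under a cAMP responsive element in CHO cells; compounds tested in titration series against EC10 NKH 477, 3 h at 37 °C. Read-out: CCF4 FRET ratio 460nm/530nm (excitation 405nm) giving %Activity, fitted to AC50.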
# 15-hLO inh – inhibitors of human 15-lipoxygenase (ALOX15) | purified 15hLO-1, xylenol orange hydroperoxide absorbance | Potency, µM (top dose mostly 57.1 µM), for the others: at the highest dose activity change, negative = inhibition, most hits filed as inhibitors | hit rate 1.4% among 74,000 | AID 887; note: % is set by controls: 0 for no effect and ±100 for the full control effect; nearly all actives have a fitted effect of over 55% in size
# Target sequence (P16050 whole entry, looked up): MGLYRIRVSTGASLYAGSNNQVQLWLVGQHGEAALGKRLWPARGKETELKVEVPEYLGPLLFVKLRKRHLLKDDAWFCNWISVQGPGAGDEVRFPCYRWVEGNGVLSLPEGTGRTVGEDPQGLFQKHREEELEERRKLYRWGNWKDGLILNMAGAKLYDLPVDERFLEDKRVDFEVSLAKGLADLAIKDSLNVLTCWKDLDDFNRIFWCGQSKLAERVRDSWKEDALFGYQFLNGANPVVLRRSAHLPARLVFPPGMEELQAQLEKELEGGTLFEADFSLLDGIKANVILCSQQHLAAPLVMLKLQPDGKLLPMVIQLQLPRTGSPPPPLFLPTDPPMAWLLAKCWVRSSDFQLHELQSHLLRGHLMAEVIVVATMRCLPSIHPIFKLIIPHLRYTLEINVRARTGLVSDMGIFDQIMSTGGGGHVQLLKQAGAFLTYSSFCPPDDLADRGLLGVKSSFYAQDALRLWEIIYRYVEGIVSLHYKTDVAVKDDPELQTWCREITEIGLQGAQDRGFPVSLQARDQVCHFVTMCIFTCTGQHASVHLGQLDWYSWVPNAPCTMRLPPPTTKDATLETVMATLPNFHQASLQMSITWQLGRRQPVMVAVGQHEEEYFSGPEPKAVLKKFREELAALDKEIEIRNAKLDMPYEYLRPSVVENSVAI
#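 Hydroperoxide formed from arachidonic acid (50 uM) by purified human 15hLO-1 (40 nM) oxidizes ferrous iron, and the ferric-xylenol orange complex is read at 573 versus 405 nm. Compounds were preincubated 15 min; reaction ran 6 min at room temperature.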
# The depositor's hits bear a star; ? = inconclusive; nt = no result given; ! = not confirmed by another sample; [ ] = another dose, or the depositor's remark. Most compounds without a hit are left out; they make up all but 3.2% or so of the library. Unless noted, calls come from the whole dose curve; as a rule, active = well fitted inhibition curve with a large enough effect; inconclusive = small, poorly fitted or top-dose-only effect; inactive = no such curve, though single readings can be large or run the other way. Potency is the fitted concentration of half-maximal effect.
SMILES,ALOX15B inhib,ERK AVP inh,CRE Fsk mod,15-hLO inh
COc1ccc(COC(=O)N/N=C2/C[C@@H](O)[C@@H](O)[C@@H]3[C@@H]4C(=O)N(c5cccc(Oc6ccccc6)c5)C(=O)[C@H]4CC[C@H]23)cc1,nt,0.4%[11.5 µM],nt,0.7%[11.4 µM]
COc1ccc(N2CCN(C(=O)c3ccc4nc(N5CCCCC5)sc4c3)CC2)cc1,-3.8%,?,6.7%,-3.5%
CCC(C)NC(=O)c1cnn2c(C)c3c(nc12)CCCC3 (configuration not stated),-1.2%,-19.6%,12.6µM*,8.3%
CCOc1ccc(-c2cc(CCCC(=O)NCc3cccnc3)no2)cc1,nt,12.6µM*,4.4%,7.7%
N#Cc1cc(-c2ccccc2)nn1-c1ccccc1,13.2%[2.29 µM],33.7%,-6.3%,15.8µM*
COc1ccc(N2CCn3c2nc2c3c(=O)n(CCc3ccccc3)c(=O)n2C)c(OC)c1,-15.5%,-9.2%,-5.6%,4.7%
Cc1ccsc1C1C=C(c2cccc(Br)c2)Nc2ncnn21 (configuration not stated),-4.6%,0.7%,?,15.8µM*
NC(=NCc1ccc(Cl)c(Cl)c1)NC(=O)c1nc(Cl)c(N)nc1N,37.0%,-5.8%,-1.6%,5.6%
Oc1ccc(-c2nc(-c3ccc(O)c(O)c3)cs2)cc1,3.98µM*,?,?,1.58µM*
CCCCn1c(CN2CCN(c3cccc(Cl)c3)CC2)nc2c1c(=O)[nH]c(=O)n2C,nt,6.5%,10µM*,-16.7%
COCCn1c(=O)c(-c2ccc(OC)cc2)nc2cnc(Oc3ccc(OC)cc3)nc21,-1.7%,-10.4%,?,2.1%
c1coc(-c2nc(-c3ccco3)c(-c3ccco3)nc2-c2ccco2)c1,-26.4%,-17.4%,-1.5%,2µM*
Cc1ccc(-c2cc(=O)c3ccccc3[nH]2)cc1,18.0%[0.0915 µM],nt,nt,nt
c1cc2c(cc1-c1cnc3n1CCC3)OCCO2,12.2%,15.8µM*,?,25.0%
NC(Cc1cc(I)c(Oc2cc(I)c(O)c(I)c2)c(I)c1)C(=O)O (configuration not stated),-1.6%,9.2%,nt,12.6µM*
COc1cc2cc(C(=O)O)n(C)c2c(OC)c1OC,-0.5%,-1.9%,0.2%,-2.9%
O=c1c(O)cccc2cc(O)c(O)c(O)c12,-9.6%,?,nt,3.98µM*
Oc1ccc(Nc2nc(-c3ccc4ccccc4c3)cs2)cc1,-6.4%,nt,nt,nt
CCOC(=O)CCN1C(=O)[C@H]2[C@@H]3[C@H](O)[C@H](O)CC(=O)[C@H]3CC[C@H]2C1=O,nt,2.1%[11.5 µM],nt,0.8%[11.4 µM]
Cc1ccc(NC2c3ncccc3C(=O)N2c2ccccc2C)cc1C (configuration not stated),?,?,?,25.1µM*
c1ccc(-c2cc3c(N4CCOCC4)ncnc3s2)cc1,2.3%,20µM*,-3.3%,-11.8%
OCCNc1ncnc2c1ncn2[C@@H]1O[C@@H](CO)[C@H](O)[C@@H]1O,-2.8%[11.4 µM],2.6%[11.5 µM],2.8%[7.6 µM],0.5%[11.4 µM]
CCCNc1cc(C)oc(=O)c1C(=O)CCC,5.6%,nt,nt,nt
O=C(NCc1ccncc1)C1COc2ccccc2O1 (configuration not stated),-9.6%,nt,nt,nt
Nc1c2c(nc3ccccc13)CCCC2,1.4%[0.0915 µM],8.6%,?,12.6µM*!
SMILES,ALOX15B inhib,ERK AVP inh,CRE Fsk mod,15-hLO inh
Cc1nc(N)c(C#N)c(-c2ccccc2)c1C,-5.4%,-23.0%,?,-2.7%
CCOc1ccc(C2=Nn3c(nnc3-c3ccc(OC)cc3)SC2)cc1,-14.6%,?,12.6µM*,-27.1%
C=CCNc1nc(NCc2ccco2)nc(OCC)n1,1.8%,25.1µM*,?,-9.8%
COc1cccc(N2C(=O)CC(Nc3ccc(N4CCOCC4)cc3)C2=O)c1 (configuration not stated),12.6µM*,nt,nt,12.6µM*
O=C(Nc1ccccc1)N1CC=C(c2ccccc2)CC1,-8.5%,-15.9%,-14.0%,25.1µM*
Cc1ccc(C)c2nc(N3CCCC3)c(C#N)cc12,9.8%,-1.9%,10µM*,12.6µM*
CCN1C=C(Cc2cccs2)C2=C(C1)C(c1cccs1)C(C#N)=C(N)O2 (configuration not stated),9.4%,20.6%,2.4%,10µM*
CCCN(CCC)C(=O)CSc1nc2n[nH]c(C)c2c(=N)n1-c1ccc(OC)cc1,6.8%,?,1.58µM*,-0.2%
COc1ccc(-n2c(SCC(=O)Nc3ccccc3)nc3c(c2=O)SCC3)cc1,-1.4%,nt,nt,nt
COc1ccccc1CCn1c(=O)c(-c2cccc(Cl)c2)nc2cncnc21,-0.6%,-28.4%,?,-22.9%
Nc1ccc2c(c1)N1CCN=C1S2,-5.9%,nt,nt,nt
BrC(Br)C(Br)Br,-10.2%,-6.6%,-6.3%,-3.6%
O=C(NCCCCN1CCCC1)c1ccc(Cc2nc3ccccc3[nH]2)cc1,nt,nt,nt,3.5%
COc1ccc2ccccc2c1C1CC(=O)N2CN(C3CCCCC3)CSC2=C1C#N (configuration not stated),?,5.1%,?,?
COc1ccc2c(c1)[C@]1(C)CCC[C@](C)(CO)[C@@H]1CC2,nt,nt,-14.4%,nt
NC(=O)N[C@H](CC(=O)O)C(=O)O,2.5%[11.4 µM],10.6%[11.5 µM],-0.7%[7.6 µM],3.3%[11.4 µM]
Cc1occc1-c1nnc(SCC(=O)c2cc3ccccc3oc2=O)o1,-7.5%,15.8µM*,-13.9%,12.6µM*
COc1ccc(OC)c(CCNC(=O)Cn2sc3nc(C)cc(C)c3c2=O)c1,?,15.8µM*,?,?
C#CCCCO/N=C1/C[C@@H](O)[C@@H](O)[C@@H]2[C@@H]3C(=O)N(C4CCCCC4)C(=O)[C@H]3CC[C@@H]12,nt,-0.8%[11.5 µM],nt,3.9%[11.4 µM]
CCN(CCCn1c(SCC#N)nc2ccccc2c1=O)c1ccccc1,-3.0%,-5.9%,2.51µM*,-1.1%
O=C(Nc1ccc2nc3n(c(=O)c2c1)CCCCC3)c1ccccn1,nt,?,12.6µM*,7.0%
C[C@H](N[C@@H](C)COc1ccccc1)[C@H](O)c1ccc(O)cc1,5.8%[25.6 µM],-12.3%[25.7 µM],-4.7%[17.1 µM],-0.2%[25.6 µM]
CCOC(=O)CCN1CCN(C(=O)c2ccc(-n3c(=O)c(=O)[nH]c4ccccc43)cc2)CC1,nt,nt,nt,12.6µM*
COc1ccc(OC)c(C2=Nn3c(nnc3-c3cccc(OC(C)C)c3)SC2)c1,-5.2%,-22.8%,1.26µM*,-11.1%
Cc1ccc(-c2[nH]nc3c2C(c2ccoc2)C(C#N)=C(N)O3)cc1C (configuration not stated),0.3%,-10.2%,8.8%,25.1µM*
SMILES,ALOX15B inhib,ERK AVP inh,CRE Fsk mod,15-hLO inh
COc1ccc(-n2c(=O)c(-c3cccs3)nc3cnc(Nc4cccc(OC)c4)nc32)cc1,-16.7%,-2.9%,?,-9.9%
COc1ccc(-c2csc(Cc3nnc4n3CCCCC4)n2)cc1OC,1.8%,-20.9%,12.6µM*,0.1%
CC(C)CSc1nnc2c(n1)[nH]c1ccccc12,-14.9%,nt,nt,nt
COc1cc(-c2nnc(COc3ccc4ccccc4c3)o2)cc(OC)c1OC,-3.1%,?,0.126µM*,-9.5%[11.4 µM]
COC(=O)[C@@]1(Cc2ccc(F)cc2)[C@H]2c3cc(C(=O)N(C)C)n(Cc4ccc(C(F)(F)F)nc4)c3C[C@H]2CN1C(=O)c1ccccc1,4.4%,7.8%,?,nt
COc1ccccc1NC(=O)CSc1nccc(=O)[nH]1,3.7%,-12.6%,0.501µM*,4.5%
Cc1cccc(C(=O)Nc2cccc(OC(=O)c3cccc(C)c3)c2)c1,10.6%,nt,nt,nt
CN(C)c1ncc2ncc(=O)n(Cc3cccs3)c2n1,-5.5%,-30.0%,7.94µM*,-6.9%
